ERAP1 inh: ERAP1 (human) enzyme inhibition; recombinant ERAP1, Leu-AMC fluorescence, 60 min; inhibition, % at 10.7 µM; hit rate 0.15% among 340,000;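 active = mean replicate inhibition of at least 30%, or all replicates individually reaching that 30% level; inactive = mean below 30% and not every replicate reaching it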;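 also: 0% = neutral control wells and 100% = L-leucinethiol positive control wells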
Target sequence (Q9NZ08 whole entry, looked up): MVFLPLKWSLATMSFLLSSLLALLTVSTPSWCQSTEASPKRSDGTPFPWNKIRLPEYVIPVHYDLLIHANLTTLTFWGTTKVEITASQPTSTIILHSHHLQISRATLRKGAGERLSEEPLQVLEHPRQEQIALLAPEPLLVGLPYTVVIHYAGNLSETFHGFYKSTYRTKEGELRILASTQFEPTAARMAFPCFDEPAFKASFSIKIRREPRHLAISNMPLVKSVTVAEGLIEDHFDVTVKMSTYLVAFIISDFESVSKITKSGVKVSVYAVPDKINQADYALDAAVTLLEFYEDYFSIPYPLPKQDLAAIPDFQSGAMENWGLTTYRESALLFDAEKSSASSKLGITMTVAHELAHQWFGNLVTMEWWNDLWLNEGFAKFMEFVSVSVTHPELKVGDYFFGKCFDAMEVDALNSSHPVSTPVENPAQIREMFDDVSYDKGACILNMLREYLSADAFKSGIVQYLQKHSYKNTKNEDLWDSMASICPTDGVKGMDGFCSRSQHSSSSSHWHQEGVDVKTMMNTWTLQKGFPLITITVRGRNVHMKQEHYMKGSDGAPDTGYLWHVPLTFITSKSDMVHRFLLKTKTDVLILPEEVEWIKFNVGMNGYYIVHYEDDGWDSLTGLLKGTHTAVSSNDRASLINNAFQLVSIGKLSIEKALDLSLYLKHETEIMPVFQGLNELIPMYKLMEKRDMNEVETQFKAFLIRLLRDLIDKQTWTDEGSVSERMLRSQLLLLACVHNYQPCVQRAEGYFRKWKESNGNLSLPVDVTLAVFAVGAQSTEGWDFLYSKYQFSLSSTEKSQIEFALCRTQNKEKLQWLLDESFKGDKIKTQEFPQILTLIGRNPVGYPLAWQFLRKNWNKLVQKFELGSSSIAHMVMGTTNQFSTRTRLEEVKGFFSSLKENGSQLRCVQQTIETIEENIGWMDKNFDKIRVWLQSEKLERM
PDI inh: inhibitors of human protein disulfide isomerase. inhibition, % at 10 µM. AID 588391. PDI insulin aggregation turbidity, A650, 90 min. hit rate 0.052% among 350,000;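 active = mean inhibition across replicates of 30% or more, whatever share of single replicates reach that level; inconclusive = mean inhibition below 30% while every single replicate reaches 30%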
ERp5 block: inhibitors of human ERp5; Q15084; ERp5 insulin aggregation, absorbance 650 nm, 90 min; inhibition, % at 9.99 µM; hit rate 0.05% among 350,000; AID 651711;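 active = mean replicate inhibition above about 25%, with every replicate also reaching it, limit read from the data, passing the limit was not always enough; inconclusive = only one of those two criteria met; inactive = neither criterion met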
DENV2 CPE rescue: inhibitors of DENV2 cytopathic effect | CPE inhibition, % at 9.99 µM | DENV2-infected cells, cytopathic effect rescue, plate reader | AID 651640 | hit rate 1.7% among 350,000; in the data active = CPE inhibition above about 20%, passing the limit was not always enough; inconclusive = no clear call, values can overlap the other calls; tested in BHK-21 cells;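 also: 0% = median of neutral control wells and 100% = median of positive control wells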
AF4-AF9 inh: blocks AF4 peptide binding to human AF9. inhibition, % at 10 µM. AlphaScreen, biotin-AF4 peptide binding to FLAG-AF9. hit rate 0.47% among 350,000;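 active = every replicate reaching a set inhibition limit, whatever the replicate mean, cut at about 25% in these data; inconclusive = mean inhibition reaches that limit but some replicates miss it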;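 also: 0% = plate neutral control median and 100% = total signal loss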
Starred values were filed as active, the others as inactive; u = inconclusive; x = not tested or not shown; ! = not active in a repeat. Most compounds without a hit are left out; they make up all but 1.8% or so of the library.

SMILES	ERAP1 inh	PDI inh	ERp5 block	DENV2 CPE rescue	AF4-AF9 inh
COc1ccc(-c2ccc3c(c2)[C@@H]2[C@@H](CCN2C(=O)NC2CCCC2)[C@H](CO)N3C)cc1	-1.3	x	2.6	-11.8	36.2*
CO[C@@H]1CN(C)C(=O)c2ccc(NC(C)=O)cc2OC[C@H](C)N(Cc2cc(F)ccc2F)C[C@@H]1C	-1.5	x	-1.4	-9.8	5.1
Cc1cc(OCc2cc(C(=O)N(C)C(C)c3ccccn3)no2)cc(C)c1Cl (stereo unspecified)	1.7	11.7	-0.3	31.3*	-4.9
CCNC(=O)C[C@H]1CC[C@@H]2[C@H](COc3ccc(NC(=O)c4cccc(OC)c4)cc3C(=O)N2C)O1	-2.5	x	-0.4	-1.4	-2.0
CC1CCCC(NC(=O)COC(=O)c2ccccc2Sc2ccccc2C#N)C1C (stereo unspecified)	0.1	-5.2	3.2	56.9*	0.6
C[C@H]1CN([C@@H](C)CO)C(=O)c2cccc(NC(=O)C3CCCCC3)c2O[C@@H]1CN(C)Cc1ccc(C(=O)Nc2ccccc2N)cc1	1.1	x	-20.8	80.1*	2.1
O=C(C[C@H]1CC[C@@H]2[C@H](COC[C@H](O)CN2C(=O)C2CCCC2)O1)NCc1ccncc1	-2.1	x	-19.6	30.3*	-0.5
CCCNC(=O)C[C@H]1CC[C@@H]2[C@@H](COc3ccc(NC(=O)c4ccc5c(c4)OCO5)cc3C(=O)N2C)O1	-0.7	x	1.9	-0.2	-7.9
C[C@H](CO)N1C[C@H](C)[C@H](CN(C)S(=O)(=O)c2ccccc2)Oc2ccc(NS(=O)(=O)c3ccc(F)cc3)cc2C1=O	x	x	x	-8.3	x
Cc1ccc(-c2ccc(C3[C@@H]4CN(S(=O)(=O)c5cccc(C)c5)C[C@H]3N4)cc2)cc1 (stereo partly specified)	x	x	-2.5	3.0	-3.2
COc1cccc(NC(=O)N2C[C@H](O)COC[C@@H]3O[C@@H](CC(=O)NCCCN4CCOCC4)CC[C@H]32)c1	x	x	x	-1.4	x
C[C@@H]1CCCCO[C@@H](CN(C)Cc2ccc(Cl)c(Cl)c2)[C@H](C)CN([C@@H](C)CO)C(=O)c2cc(N(C)C)ccc2O1	-3.0	x	2.8	-1.3	40.2*
CO[C@@H]1CC[C@@H]2CCOc3ccc(C#N)cc3C(=O)N(C)C[C@@H](c3ccccc3)CC(=O)N(C)C[C@@H]1O2	x	x	x	x	-0.4
CNC[C@@H]1OCCCC[C@H](C)Oc2ccc(NC(=O)Nc3ccc(F)cc3)cc2C(=O)N([C@@H](C)CO)C[C@@H]1C	-3.8	x	2.9	-15.4	2.4
Cc1ccc(-c2nc3cnccn3c2Nc2ccc3c(c2)OCO3)cc1	3.8	x	2.6	-1.7	16.8
CNc1cccc(-c2ccccc2C(C)=O)n1	-1.5	-48.9	3.4	8.5	-0.4
O=C(N/N=C1\CCCc2ccccc21)c1ccccc1Cl	0.0	5.4	27.7*	-4.1	1.6
CC(=NO)C1CCC2C3CCC4=CC(=NO)CCC4(C)C3C(=O)CC12C (stereo unspecified)	3.8	37.4*	-3.9	-5.3	10.2
Cc1ccc(S(=O)(=O)N[C@@H]2CC[C@H](CC(=O)NCc3ccc(Cl)c(Cl)c3)O[C@H]2CO)cc1	-4.4	x	3.3	21.7*	0.1
C[C@@H]1CCCCO[C@@H](CN(C)CC2CC2)[C@H](C)CN([C@H](C)CO)C(=O)c2cc(NC(=O)Nc3ccccc3)ccc2O1	-1.4	x	-2.0	40.9*	20.3
COc1ccc(-c2nc3cnccn3c2Nc2ccc3c(c2)OCO3)cc1	7.1	x	-3.3	0.3	27.7*
Cc1ccc(S(=O)(=O)N(C)C[C@H]2Oc3ccc(NC(=O)Cn4cnnn4)cc3CC(=O)N([C@H](C)CO)C[C@@H]2C)cc1	2.7	x	-11.4	2.5	-1.4
C[C@H]1CCCCO[C@H](CN(C)C(=O)Nc2ccc3c(c2)OCO3)[C@@H](C)CN([C@@H](C)CO)C(=O)c2cc(NS(=O)(=O)c3ccc(Cl)cc3)ccc2O1	-6.5	x	-2.3	51.8*	-6.5
C[C@H]1CN([C@@H](C)CO)C(=O)c2cccc(NC(=O)Nc3ccccc3)c2O[C@@H]1CN(C)Cc1ccc(C(=O)O)cc1	3.4	x	6.5	5.8	-0.5
CNC[C@@H]1Oc2ccc(NS(=O)(=O)c3cn(C)cn3)cc2C(=O)N([C@@H](C)CO)C[C@H]1C	1.2	x	2.4	23.1*	-5.7
SMILES	ERAP1 inh	PDI inh	ERp5 block	DENV2 CPE rescue	AF4-AF9 inh
O=C(CSc1nnc(-c2ccncc2)o1)Nc1cc(F)ccc1F	0.1	3.7	2.4	44.0*	0.4
C[C@@H]1CN([C@H](C)CO)C(=O)c2cc(N(C)C)ccc2O[C@@H](C)CCCCO[C@@H]1CN(C)CC1CCCCC1	4.1	x	0.5	9.1	19.6
O=C(Nc1cccc(S(=O)(=O)N2CCCC2)c1)c1cccc(S(=O)(=O)N2CCOCC2)c1	1.8	5.1	10.1	-3.0	25.6*
COc1ccc(C(CNC(=O)CCNC(=O)c2ccc(Br)cc2)N2CCOCC2)cc1 (stereo unspecified)	-3.2	-1.2	4.4	38.9*	-0.4
O=C(OCCOc1ccccc1)c1cc(S(=O)(=O)N2CCOCC2)ccc1Cl	1.7	7.4	5.1	-3.5	0.8
CN(c1cc2c(c3c1ccn3C)C1CCC2C1)C1CCCCC1 (stereo unspecified)	6.5	x	1.3	-2.9	38.7*
COCCNC(=O)c1cc2cc3ccc(OC)cc3nc2o1	3.6	4.6	6.7	25.3*	-2.0
COC(=O)Cc1[nH]nc2c1C(c1ccc(O)c(OC)c1)C(C#N)=C(N)O2 (stereo unspecified)	-1.8	5.8	2.2	-6.1	29.5*
COc1ccc(C(CCN2CCN(c3ccccc3)CC2)c2c(O)cc(OC)cc2OC)cc1 (stereo unspecified)	x	-1.6	x	x	x
CO[C@@H]1CN(C)C(=O)c2ccc(NS(=O)(=O)c3ccccc3)cc2OC[C@H](C)N(C)C[C@H]1C	-1.0	x	-6.4	25.0*	-1.8
COc1ccc(C(C)(O)c2nc(-c3ccc(OC)c(OC)c3)cs2)cc1 (stereo unspecified)	-2.9	-0.3	-2.5	-9.7	-1.7
Cc1ccc(NC(=O)N2CCN(C(=O)c3ccco3)CC2)cc1Cl	-3.0	-14.5	1.0	38.5*	2.3
C[C@H](CO)N1C[C@H](C)[C@@H](CN(C)C(=O)Nc2ccccc2)Oc2ccc(NC(=O)Cc3cn(C)c4ccccc34)cc2CC1=O	-1.2	x	1.3	11.6	2.0
CN(C)CC/C=C1/c2ccccc2Sc2c(O)cc(Cl)cc21	x	16.0	x	x	x
O=C(Nc1cccc([N+](=O)[O-])c1)N1CCCc2ccccc21	-3.6	4.5	-10.8	-11.4	3.5
O=C(C[C@@H]1CC[C@H](NS(=O)(=O)c2ccc(F)cc2)[C@@H](CO)O1)NCc1ccncn1	-0.1	x	-2.3	4.5	-0.5
CN1CCN(C(=S)c2cn(Cc3ccccc3)c3ccccc23)CC1	1.0	1.7	2.6	-3.5	11.9

Assay outcomes (PubChem)
